# Laboratory results as given in PubChem BioAssay (NCATS).
# “And” between values parts separate entries of the source, which are not always exact repeats. Identical values can stand only once. Results filed as inconclusive are left out. Where a call stands in place of a potency, no number is given. The source made the active and inactive calls. Unless noted, calls come from the whole dose curve; as a rule, active = well fitted curve in the direction sought with a large enough effect; inconclusive = small, poorly fitted or top-dose-only effect, or another doubt; inactive = no such curve, though single readings can be large; an effect the other way counts as inactive or inconclusive.
# What was measured:
# [1] = target: Thyroid hormone receptor beta (Homo sapiens) (UniProt P10828); assay: qHTS assay for small molecule agonists of thyroid hormone receptor beta signaling (AID 588545; calls by dose curve)
# Chain of Thyroid hormone receptor beta (Homo sapiens) (P10828 whole entry, looked up): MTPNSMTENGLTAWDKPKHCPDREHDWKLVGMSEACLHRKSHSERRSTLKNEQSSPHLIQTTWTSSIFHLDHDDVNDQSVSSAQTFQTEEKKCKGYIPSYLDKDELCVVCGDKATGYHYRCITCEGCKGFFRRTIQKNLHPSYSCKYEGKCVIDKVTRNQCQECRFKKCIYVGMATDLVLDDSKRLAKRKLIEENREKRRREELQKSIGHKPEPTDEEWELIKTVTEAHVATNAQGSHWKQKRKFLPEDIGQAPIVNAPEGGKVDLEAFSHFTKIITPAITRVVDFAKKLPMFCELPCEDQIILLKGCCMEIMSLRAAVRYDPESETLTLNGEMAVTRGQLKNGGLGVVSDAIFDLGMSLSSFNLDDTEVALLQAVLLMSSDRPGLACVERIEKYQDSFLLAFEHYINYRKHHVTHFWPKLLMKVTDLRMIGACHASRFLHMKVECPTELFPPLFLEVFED
# Summary of the method: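 Stimulation of a TR-driven beta-lactamase reporter was quantified in GripTite HEK 293 cells. Compound series ran for 18 hrs; curves were normalized to T3 and DMSO controls and fitted to yield EC50.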
# [2] = qHTS assay for small molecule antagonists of retinoid X receptor alpha signaling (AID 588546; active = well fitted inhibition curve with a large enough effect in the signal ratio, with a control signal flat, not every such curve was filed as active; the % refers to the signal ratio;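 note: cells stimulated with 9-cis-retinoic acid as agonist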); conditions: HEK293T RXRa-UAS-bla, beta-lactamase ratio, antagonist mode; measured here: W530 green channel, cytotoxicity proxy
# Summary of the method: (§1)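 Beta-lactamase reporter inhibition, read as CCF4 fluorescence ratio (ex 405, em 460/530 nm) after 2 h at RT. HEK293T UAS-bla cells, 2500/well, were stimulated with 9-cis-RA at 500 or 100 nM final alongside test compound for 18 h at 37 C.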
# [3] = target: Retinoic acid receptor RXR-alpha (Homo sapiens) (UniProt P19793); assay: as above; conditions: HEK293T RXRa-UAS-bla, beta-lactamase ratio, antagonist mode
# Chain of Retinoic acid receptor RXR-alpha (Homo sapiens) (P19793 whole entry, looked up): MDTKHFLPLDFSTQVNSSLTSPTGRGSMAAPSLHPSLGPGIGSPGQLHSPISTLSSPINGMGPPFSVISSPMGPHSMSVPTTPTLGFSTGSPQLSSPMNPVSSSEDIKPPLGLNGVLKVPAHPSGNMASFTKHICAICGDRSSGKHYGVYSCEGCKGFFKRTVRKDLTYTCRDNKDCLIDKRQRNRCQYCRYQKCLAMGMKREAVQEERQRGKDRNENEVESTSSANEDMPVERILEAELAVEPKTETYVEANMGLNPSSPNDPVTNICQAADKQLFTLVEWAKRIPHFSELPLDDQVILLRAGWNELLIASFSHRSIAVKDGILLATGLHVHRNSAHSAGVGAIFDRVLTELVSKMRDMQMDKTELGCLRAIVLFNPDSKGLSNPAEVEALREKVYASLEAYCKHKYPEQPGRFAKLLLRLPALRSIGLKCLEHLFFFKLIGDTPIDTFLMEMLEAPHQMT
# Summary of the method: as §1
# [4] = target: Thyroid hormone receptor beta (Homo sapiens) (UniProt P10828); assay: qHTS assay for small molecule antagonists of thyroid hormone receptor beta signaling (AID 588547; active = well fitted inhibition curve with a large enough effect in the signal ratio, with a control signal flat, not every such curve was filed as active; the % refers to the signal ratio;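 note: cells stimulated with 0.4 nM T3 agonist during compound exposure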); conditions: TR-UAS-bla HEK293, beta-lactamase ratio, antagonist mode, 18 h
# Summary of the method: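 TR-UAS-bla GripTite HEK293 cells in 2% charcoal/dextran FBS medium; compounds 0.59 nM to 92 uM with T3 at 0.4nM final, 18 h at 37 C. Beta-lactamase read by CCF4 fluorescence (460/530 nm); Hill fits gave IC50 and efficacy.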
# [5] = target: Voltage-gated inwardly rectifying potassium channel KCNH2 (Homo sapiens) (UniProt Q12809); assay: qHTS Assay for Small Molecule Inhibitors of the Human hERG Channel Activity (AID 588834);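 note: top concentration of the series differs between compounds; lower thallium flux fluorescence means stronger hERG block; nearly all actives have a fitted effect of over 50% in size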
# Chain of Voltage-gated inwardly rectifying potassium channel KCNH2 (Homo sapiens) (Q12809 whole entry, looked up): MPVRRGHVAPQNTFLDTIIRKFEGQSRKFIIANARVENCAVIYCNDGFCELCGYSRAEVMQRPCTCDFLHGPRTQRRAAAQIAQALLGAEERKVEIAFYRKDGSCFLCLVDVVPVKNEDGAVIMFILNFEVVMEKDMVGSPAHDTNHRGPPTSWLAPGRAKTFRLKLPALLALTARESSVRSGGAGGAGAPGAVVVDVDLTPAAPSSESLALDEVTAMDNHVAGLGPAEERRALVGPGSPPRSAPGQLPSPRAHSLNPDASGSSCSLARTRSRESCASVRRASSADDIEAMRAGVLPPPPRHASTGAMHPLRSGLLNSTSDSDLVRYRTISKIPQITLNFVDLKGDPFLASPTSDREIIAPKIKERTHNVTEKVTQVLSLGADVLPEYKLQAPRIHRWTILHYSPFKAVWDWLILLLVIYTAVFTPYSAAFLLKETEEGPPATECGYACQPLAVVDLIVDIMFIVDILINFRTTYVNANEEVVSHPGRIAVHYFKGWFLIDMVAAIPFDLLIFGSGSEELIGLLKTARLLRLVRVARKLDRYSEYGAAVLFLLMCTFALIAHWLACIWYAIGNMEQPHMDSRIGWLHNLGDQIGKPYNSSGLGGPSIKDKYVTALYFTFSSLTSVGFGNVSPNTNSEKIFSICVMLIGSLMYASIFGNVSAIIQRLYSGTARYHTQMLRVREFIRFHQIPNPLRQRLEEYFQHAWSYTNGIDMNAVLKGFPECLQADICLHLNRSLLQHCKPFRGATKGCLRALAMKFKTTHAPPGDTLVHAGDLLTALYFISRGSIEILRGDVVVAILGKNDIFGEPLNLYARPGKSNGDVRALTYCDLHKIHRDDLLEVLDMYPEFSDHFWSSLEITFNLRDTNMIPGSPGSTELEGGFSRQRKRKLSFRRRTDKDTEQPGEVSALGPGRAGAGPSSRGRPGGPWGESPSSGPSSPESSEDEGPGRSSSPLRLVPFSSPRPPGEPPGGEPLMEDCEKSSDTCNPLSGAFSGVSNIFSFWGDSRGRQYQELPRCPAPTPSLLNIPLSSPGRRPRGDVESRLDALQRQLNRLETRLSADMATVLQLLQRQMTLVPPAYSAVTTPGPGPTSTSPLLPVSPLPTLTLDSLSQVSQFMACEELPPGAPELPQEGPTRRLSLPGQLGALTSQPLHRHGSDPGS
# Summary of the method: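 hERG block measured as reduced thallium-dye (FluxOR) fluorescence after stimulation buffer addition, read over 2 min. Cells were hERG-BacMam-transduced U2OS exposed to compound ~10 min […]; concentration-response fitted with Hill equation for AC50.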
# [6] = target: Luciferin 4-monooxygenase (Photinus pyralis) (UniProt P08659); assay: Biochemical firefly luciferase enzyme assay for NPC (AID 624030);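 note: purified P. pyralis luciferase at 10 nM with luciferin and ATP substrate; nearly all actives have a fitted effect of over 70% in size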
# Chain of Luciferin 4-monooxygenase (Photinus pyralis) (P08659 whole entry, looked up): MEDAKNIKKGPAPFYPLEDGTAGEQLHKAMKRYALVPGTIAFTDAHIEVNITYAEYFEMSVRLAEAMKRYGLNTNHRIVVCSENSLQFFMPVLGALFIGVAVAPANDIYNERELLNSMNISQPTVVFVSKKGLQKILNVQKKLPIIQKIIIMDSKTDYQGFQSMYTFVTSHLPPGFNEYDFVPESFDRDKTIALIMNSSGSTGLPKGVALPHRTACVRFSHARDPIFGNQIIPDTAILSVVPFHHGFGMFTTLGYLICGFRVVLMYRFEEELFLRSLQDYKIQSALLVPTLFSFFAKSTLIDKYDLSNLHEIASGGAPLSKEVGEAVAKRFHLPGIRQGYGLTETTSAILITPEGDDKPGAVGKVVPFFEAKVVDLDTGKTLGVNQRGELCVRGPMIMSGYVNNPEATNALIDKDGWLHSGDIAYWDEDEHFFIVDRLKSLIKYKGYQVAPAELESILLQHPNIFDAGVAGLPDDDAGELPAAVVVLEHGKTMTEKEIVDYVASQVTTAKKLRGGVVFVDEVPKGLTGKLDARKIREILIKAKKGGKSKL
# Summary of the method: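 Purified P. pyralis luciferase at 10 nM in 50 mM Tris Acetate (final), luminescence read within 5 minutes of enzyme addition to compounds. Activity normalised to PTC124 versus DMSO; concentration-response curves classed by r2, magnitude and activity.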
# [7] = S16 Schwann cell viability assay (CellTiter-Glo assay) (AID 624031);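 note: native untransfected S16 rat Schwann cells; nearly all actives have a fitted effect of over 70% in size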
# Summary of the method: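 Counter-screen for cytotoxicity: parental S16 rat Schwann cells lacking the PMP22 reporters, treated 24 h with compound, viability from cellular ATP by CellTiter-Glo luminescence, normalized to DMSO (0%) and no-cell wells.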
# [8] = S16 Schwann cell PMP22 intronic element firefly luciferase assay (AID 624032); note: nearly all actives have a fitted effect of over 30% in size
# Summary of the method: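 Rat S16 Schwann cells stably carrying firefly luciferase driven by a PMP22 intronic element, in 10% FBS, treated 24 h at 37 C. ONE-Glo luminescence normalized to PTC124 control and DMSO (0%); curves classed by r2, magnitude and activity.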
# [9] = S16 Schwann cell PMP22 intronic element beta-lactamase assay (AID 624044; calls by dose curve; note: nearly all actives have a fitted effect of over 15% in size); conditions: S16 rat Schwann cells, PMP22 element beta-lactamase FRET, 24 h; ratio activity, negative = inhibition: at 38.3 µM (top of the series) unless noted
# Summary of the method: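 Beta-lactamase reporter under a PMP22 intronic regulatory element in stable S16 rat Schwann cells; 24 h compound exposure. 460 nm blue signal normalized between DMSO (0%) and potassium clavulanate, with 535 nm FRET tracking viability; curves classed by r2 and response.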
SMILES,outcome [1],max response [2],max response [3],activity change % (negative = inhibition) [4],Potency [5],Potency [6],Potency [7],Potency [8],"ratio activity, negative = inhibition [9]"
CCCCCCCCCCCCCCCCCC(=O)OC[C@@H](O)[C@H]1OC[C@H](O)[C@H]1O,inactive,-3.05%,-7.79% (inactive),11.4% (inactive),inactive,inactive,inactive,inactive,1.3% (inactive)
CC(C)[C@@H]1CC[C@@H](C)C[C@H]1O,inactive,,,,inactive,,,,
O=c1n(CC2CO2)c(=O)n(CC2CO2)c(=O)n1CC1CO1 (centres undefined),inactive,19.5%,-59.1% (inactive),-18.3% (inactive) and -20.3% (inactive),inactive,inactive,inactive,,-25.3% (inactive)
COC(=O)c1ccccc1O,inactive,1.7% and -5.56%,-1.72% (inactive) and -1.77% (inactive),-3.85% (inactive),inactive,inactive,inactive,inactive,
CC[C@H]1OC(=O)[C@H](C)[C@@H](O[C@H]2C[C@@](C)(OC)[C@@H](O)[C@H](C)O2)[C@H](C)[C@@H](O[C@@H]2O[C@H](C)C[C@H](N(C)C)[C@H]2O)[C@](C)(O)C[C@@H](C)CN(C)[C@H](C)[C@@H](O)[C@]1(C)O,inactive,13.1%,-8.56% (inactive),-2.15% (inactive),inactive,inactive,inactive,inactive,-5.31% (inactive)
CN(CCO)CC(O)Cn1cnc2c1c(=O)n(C)c(=O)n2C (centres undefined) (tested in a mixture with another compound),inactive,-4.33%,-3.95% (inactive),12.1% (inactive),inactive,inactive,inactive,inactive,1.27% (inactive)
CO/N=C(/C(=O)N[C@@H]1C(=O)N2C(C(=O)O)=C(COC(N)=O)CS[C@H]12)c1ccco1,inactive,-0.122%,-5.55% (inactive),-0.0158% (inactive),inactive,inactive,inactive,inactive,0.236% (inactive)
OCC(O)CO,inactive,-6.53% and 10.4%,0.797% (inactive) and 12.5% (inactive),-5.42% (inactive) and 3.32% (inactive),inactive,inactive,,inactive,2.96% (inactive)
CCCCO,inactive,1.36% and -14.8%,4.41% (inactive) and -4.75% (inactive),5.68% (inactive) and 1.89% (inactive),inactive,inactive,inactive,inactive,
Nc1ncnc2c1ncn2[C@H]1CC[C@@H](CO)O1,inactive,0.911%,-6.41% (inactive),-11% (inactive) and 4.8% (inactive),inactive,inactive,inactive,inactive,
CCCCC(CC)COS(=O)(=O)O (centres undefined),inactive,-15.9%,7.69% (inactive),9.71% (inactive),inactive,inactive,inactive,inactive,
c1ccc2ccccc2c1,inactive,-9.07% and -13.7%,0.585% (inactive) and 18.2% (inactive),2.25% (inactive) and -17.5% (inactive),inactive,inactive,,inactive,
OCl,inactive,1.84%,40.5% (inactive),-3.27% (inactive),inactive,inactive,inactive,inactive,
CC1=CCC2CC1C2(C)C (centres undefined),inactive,-2.11%,2.29% (inactive),6.5% (inactive),inactive,inactive,,inactive,2.01% (inactive)
CCCCC,inactive,-4.57%,3.28% (inactive),,inactive,inactive,inactive,,1.47% (inactive)
OB(O)O,inactive,-7.19% and -10.5%,9.01% (inactive) and 7.69% (inactive),3.84% (inactive) and -13.5% (inactive),inactive,inactive,inactive,inactive,0.47% (inactive)
CO,inactive,-6.65%,-0.242% (inactive),0.348% (inactive),inactive,inactive,inactive,inactive,
NCCO/C=C/[C@H](N)C(=O)O,inactive,-8.31%,-9.4% (inactive),19.7% (inactive),inactive,inactive,inactive,inactive,
OC[C@H]1O[C@@](CO)(O[C@H]2O[C@H](CO)[C@@H](O)[C@H](O)[C@H]2O)[C@@H](O)[C@@H]1O,inactive,-3.43%,4.65% (inactive),-5.25% (inactive),inactive,inactive,,inactive,
[O-][N+](=Nc1ccccc1)c1ccccc1,inactive,-0.56%,1.34% (inactive),7.57% (inactive),,,inactive,,3.38% (inactive)
